Sampled rows, rich in hits. Any-hit rate of the full collection: about 4.7%.
EBV LMP1 NFkB = reduces LMP1-driven NF-kappaB luciferase signal | LMP1-induced NF-kappaB luciferase reporter cells, luminescence | inhibition, % at 12.5 µM | 350,000 compounds, 0.69% hits; in the data active = inhibition above about 41%
TWEAK Fn14 block = inhibitors of TWEAK-Fn14 interaction signaling; TWEAK-stimulated Fn14 reporter cells, luciferase luminescence, 8 h; inhibition, % at 10 µM; 360,000 compounds, 2% hits; in the data active = inhibition above about 50%
HSF-1 act = increases HSF-1 driven luciferase reporter signal | NIH3T3-HGL HSF-1 luciferase reporter, MG132, 8 h; 100% = twice DMSO control signal | activation, % at 9 µM | 300,000 compounds, 1.7% hits;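 active = mean replicate activation of at least 50% with a set share of replicates each reaching 50%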
HSP90 refold inh = HSP90 refolding inhibition in rabbit reticulocyte lysate; luciferase refolding luminescence, 3 h; inhibition, % at 5.6 µM; 290,000 compounds, 0.91% hits; AID 1789;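 active = inhibition above the screen-wide mean plus 3 SD, computed separately per campaign, cut at about 16% in these data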;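 note: inhibitors lower the luminescence because luciferase stays unfolded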
TROY signal inh = blocks TROY-dependent signaling in reporter cells. Q293 LMP1-TROYcd NF-kB luciferase reporter, 4 h. 360,000 compounds, 0.98% hits. AID 1347056. inhibition, % at 10 µM;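 active = compounds whose plate-normalised and pattern-corrected inhibition of the luciferase reporter signal at the single screening dose is 50% or more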
HSF1 inh = HSF1 inhibition. activity change, negative = inhibition, % at 7.5 µM (by protocol). NIH3T3-HGL HSE-luciferase, MG132-induced, luminescence 8 h; stronger effect = lower value. 300,000 compounds, 0.77% hits;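 active = more than half of replicate wells show activity change below -50%, luminescence cut by over half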;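 note: luciferase reports HSF-1 transcriptional activity via heat shock element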
Large screens that a line does not name were inactive.

CC(=O)N(\C=C/C=C/C=C1\Sc2ccccc2C1=O)c1ccccc1	none
CC(C)(C)Cc1nnc(NC(=O)c2ccc3c(c2)OCO3)s1	HSF-1 act 58
COc1cc(C(=O)NC(=S)Nc2ccc(Cc3ccncc3)cc2)cc(OC)c1OC	none
COc1ccc(CNC(=S)Nc2ccc(Br)cc2)cc1	TWEAK Fn14 block 64
CCOc1ccccc1C(=O)NC(C(=O)OCn1nnc2ccccc2c1=O)C(C)C (stereo not given)	none (no result: HSF-1 act, HSP90 refold inh, HSF1 inh)
C[C@H](CO)N1C[C@H](C)[C@@H](CN(C)S(=O)(=O)c2ccccc2F)OCc2cnnn2CCCC1=O	none (no result: HSF-1 act, HSP90 refold inh, HSF1 inh)
CCOc1ccccc1CNCCN1CCOCC1	HSF-1 act 58
Cc1ccc(/C=C(\C#N)C(=O)NCC2CCCO2)o1 (stereo not given)	none
Cc1cc(C(=O)NC2CCCN(Cc3ccc(Cl)cc3)C2)n(C)n1 (stereo not given)	HSF1 inh -85
CCN(CC(=O)Nc1ccc(OC)cc1)C(=O)C1CC(=O)N(Cc2ccccc2)C1 (stereo not given)	none (no result: HSF-1 act, HSP90 refold inh, HSF1 inh)
O=C1NC(c2ccc(Cl)cc2)Nc2ccccc21 (stereo not given)	HSF-1 act 70
CCOC(=O)C1CCCN(C(=O)c2sc3nc(C)nc(N(CC)CC)c3c2C)C1 (stereo not given)	HSF-1 act 57
COC(=O)C(NC(=O)c1ccccc1)c1ccccc1 (stereo not given)	none
CCCCN1C(=O)C(CC(=O)NCCCN(C)C)CC(C(=O)N(C)C)=C1C (stereo not given)	none (no result: HSF-1 act, HSP90 refold inh, HSF1 inh)
C[C@@H](c1ccccc1)N1C[C@@H](COCc2ccccc2)Oc2cc(N3CCC[C@H]3CO)ccc2S1(=O)=O	none (no result: EBV LMP1 NFkB, HSF-1 act, HSP90 refold inh, HSF1 inh)
COc1ccc(C(CC(=O)O)NC(=O)Cc2ccccc2)cc1OC (stereo not given)	none
CCOC(=O)CC(NS(=O)(=O)c1ccc2[nH]cc(C(=O)O)c(=O)c2c1)c1ccc(OCC)c(OC)c1 (stereo not given)	HSF-1 act 88
CCCCCCCCn1c2c(c(=N)c3ccccc31)CCC2	TWEAK Fn14 block 71
CCCCn1nc(C(=O)N(C)Cc2nc3ccccc3c(=O)[nH]2)c2ccccc2c1=O	none (no result: HSF-1 act, HSP90 refold inh, HSF1 inh)
O=C(Nc1nc2ccccc2s1)c1ccc2sc([C@H]3C[C@H](O)[C@@H](CO)O3)nc2c1	TWEAK Fn14 block 64 (no result: EBV LMP1 NFkB, HSF-1 act, HSP90 refold inh, HSF1 inh)
O=C(OC1CCN(c2ncc(C(F)(F)F)cc2Cl)CC1)c1ccc(Cl)cc1	none
CCCCCc1ccc(OCCOCCn2c[n+](C)c3ccccc32)c(CCCCC)c1	TWEAK Fn14 block 89, TROY signal inh 52
Cc1cc2oc(=O)cc(CN3CCCCCCC3)c2cc1Cl	none (no result: EBV LMP1 NFkB, HSF-1 act, HSP90 refold inh, HSF1 inh)
Cc1ccc2cc(CN(C(=O)c3ccco3)c3ccccc3)c(=O)[nH]c2c1	none
COc1ccccc1NC(=O)NC1CC(=O)N(c2ccc3c(c2)OCCO3)C1 (stereo not given)	none (no result: HSP90 refold inh)
CC(C)(C)c1ccc(OCc2ccc(C(=O)NCc3cccnc3)o2)cc1	HSF-1 act 112
Cc1cccc(Cn2nc(-n3cccc3)c3c(C)cc(C)nc32)c1	EBV LMP1 NFkB 47.0
CCc1ccc2cccc3c2c1N=CN3C	TWEAK Fn14 block 86 (no result: HSP90 refold inh)
O=C(Nc1nc(-c2ccccn2)cs1)c1cc(Cl)ccc1[N+](=O)[O-]	EBV LMP1 NFkB inconclusive, HSF-1 act 70
O=C(Nc1cccc2ccccc12)N(CCO)C1CCS(=O)(=O)C1 (stereo not given)	TWEAK Fn14 block 64, TROY signal inh 51
C[C@H](NC(=O)c1ncn2c1c(=O)[nH]c1ccc(Br)cc12)c1ccccc1	none (no result: HSF-1 act, HSP90 refold inh, HSF1 inh)
c1ccc2cc(CCO[C@H]3CCCCO3)ncc2c1	TWEAK Fn14 block 66.5 (no result: HSF-1 act, HSP90 refold inh, HSF1 inh)
O=C(CSc1nnc(-c2ccc(Br)cc2)o1)Nc1cccc(C(=O)O)c1	EBV LMP1 NFkB 75
Cc1ccccc1C(=O)N1CCC1(C)C(=O)NC(C)C (stereo not given)	none (no result: EBV LMP1 NFkB, HSF-1 act, HSP90 refold inh, HSF1 inh)
CCOc1ccccc1C1C(C(=O)OC)=C(N)OC2=C1C(=O)CCC2 (stereo not given)	none
CCCCC(=O)NC(c1ccc(OC)cc1)c1ccc2cccnc2c1O (stereo not given)	EBV LMP1 NFkB 65 (no result: HSF-1 act, HSP90 refold inh, HSF1 inh)
O=C1C2C3C=CC(CC3)C2S(=O)(=O)C2C3C=CC(CC3)C12 (stereo not given)	none (no result: HSF-1 act, HSP90 refold inh, HSF1 inh)
COCCCn1cc(CN2CC(N3CCN(C4CCN(C)CC4)CC3)CS2(=O)=O)nn1 (stereo not given)	none (no result: EBV LMP1 NFkB, HSF-1 act, HSP90 refold inh, HSF1 inh)
